The full ranking holds about 39,000 sequences; the median of “fluorescence intensity (a.u.)” is about 4,300, and the highest 2% start at about 39,000. Shown is part of a subset that was picked to be rich in the highest values.
target: T1, OsSMF1 (Oryza sativa, UniProt Q6ZLB0 1-436); experiment: protein-binding microarray (RPBM); PBS, 2% BSA, 51.3 ng/ul salmon testes DNA, 50 uM zinc acetate, 200 nM TF, 25 C, 1 h; high values mean tight binding; conditions: protein: recombinant; tags: N-terminal polyhistidine and DsRed monomer fusion (pET32a); chain copies: 2; label: CyDye5-dUTP incorporated in the synthesized complementary strand; 3' TTTTT single-stranded linker to array surface; dsDNA, one strand shown
T1 sequence: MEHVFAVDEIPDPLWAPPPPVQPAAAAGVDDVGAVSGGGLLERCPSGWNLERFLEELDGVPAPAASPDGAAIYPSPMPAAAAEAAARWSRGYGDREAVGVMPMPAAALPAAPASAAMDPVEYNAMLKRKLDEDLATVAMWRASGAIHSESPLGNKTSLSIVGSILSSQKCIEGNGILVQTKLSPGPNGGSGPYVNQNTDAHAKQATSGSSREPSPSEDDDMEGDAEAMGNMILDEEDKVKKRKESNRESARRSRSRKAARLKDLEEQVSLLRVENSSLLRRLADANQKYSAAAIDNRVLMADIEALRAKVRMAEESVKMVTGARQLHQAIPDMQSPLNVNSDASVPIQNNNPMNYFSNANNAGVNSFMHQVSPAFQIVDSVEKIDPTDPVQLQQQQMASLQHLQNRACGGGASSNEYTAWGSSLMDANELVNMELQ
How it was run: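 Binding signal is defined as the fluorescence intensity of each feature in arbitrary units, read on an Axon 4000B scanner. Transcription factors with N-terminal polyhistidine and DsRed fusions came from E. coli BL21-CodonPlus and were purified on Ni–NTA. They were incubated at 200 nM for 1 h at 25 °C on a custom Agilent array that had been made double-stranded with Cy5-dUTP, with 50 µM zinc acetate present, and the array was washed.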

Row | Sequence | binding signal
1 | CAACCTTTATCTGAAGTGGCAGGCACGTGGATTAGCAATACGGAGTCACCTAGTGCAG | 5790 fluorescence intensity (a.u.)
2 | GGGAACATTGTGTGCCAAAATTGACTCACGAATATACAAGCGGAGTCACCTAGTGCAG | 3340 fluorescence intensity (a.u.)
3 | CAGTGACTCCTCTCCTACGTAGGCGCCACGTCAGCAAAACCGGAGTCACCTAGTGCAG | 20900 fluorescence intensity (a.u.)
4 | AGTAATTAAAATTTAAGAGGCAAAATTACGTGTGAATTTGCGGAGTCACCTAGTGCAG | 4130 fluorescence intensity (a.u.)
5 | GGGCTTCGTCCCCATCATCTCCTGCCACCTCAAACACCTGCGGAGTCACCTAGTGCAG | 3520 fluorescence intensity (a.u.)
6 | CATAATTTTAGGTATCGCTAGGATTTAATTTACACTGTAGCGGAGTCACCTAGTGCAG | 3370 fluorescence intensity (a.u.)
7 | TACGGAACCTGTAATTTGTTTTGTTATTAGTCTACATTTACGGAGTCACCTAGTGCAG | 45800 fluorescence intensity (a.u.)
8 | CGAATAAGCCCTTAATGTGTACGTTATTTGGTTTATCCACCGGAGTCACCTAGTGCAG | 3240 fluorescence intensity (a.u.)
9 | AGAAGAGAATGGAGTGGAGCTGACATGTGGGCTCCACCATCGGAGTCACCTAGTGCAG | 3950 fluorescence intensity (a.u.)
10 | ATTTGCGCTGATATATTATCTAACGTGACACGATTAATCCCGGAGTCACCTAGTGCAG | 6030 fluorescence intensity (a.u.)
11 | TTTTAATTCAAATGCCACCTAAGCGCCACGTCAACCCTATCGGAGTCACCTAGTGCAG | 23500 fluorescence intensity (a.u.)
12 | CCAATTTCCGACTTCATGAGATTTATGTCTTTGTGGTCAGCGGAGTCACCTAGTGCAG | 3210 fluorescence intensity (a.u.)
13 | TAGGCAAATTACATGGCATGTGCCACGTCGTTGTTGCACCCGGAGTCACCTAGTGCAG | 16500 fluorescence intensity (a.u.)
14 | AAAGTTTTGCATGCCGCTGTCGAAGTCGGCTTCCGCGTAGCGGAGTCACCTAGTGCAG | 32300 fluorescence intensity (a.u.)
15 | CGGAGTGGCCAGCGTGGTGACAAGCGCGACGTGGCGGCTTCGGAGTCACCTAGTGCAG | 6830 fluorescence intensity (a.u.)
16 | ACCAACAAGGTCGTCGCCGACGACGCCGACGCCGACGCCGCGGAGTCACCTAGTGCAG | 27600 fluorescence intensity (a.u.)
17 | AACCCCAGAAACCAGAGGCGGGCTGGTTGATCCATTCTTTCGGAGTCACCTAGTGCAG | 45000 fluorescence intensity (a.u.)
18 | CTGTGCCGCTCGCTCGTTCGCTCTGTGACTGTACGTACATCGGAGTCACCTAGTGCAG | 4590 fluorescence intensity (a.u.)
19 | ATCCCATCGCGCCACGCGAGCTCGATCGATCGAGGTGTGTCGGAGTCACCTAGTGCAG | 3490 fluorescence intensity (a.u.)
20 | AAGCTAGCGGTCACCCAGTCAGCTCACCCCGAGACGCACCCGGAGTCACCTAGTGCAG | 4400 fluorescence intensity (a.u.)
21 | CTTAGTCGCCATTTTCTTCCCATATCCACGCGCCACGTGGCGGAGTCACCTAGTGCAG | 25100 fluorescence intensity (a.u.)

Row | Sequence | binding signal
22 | TGACCTAATACATTCATGCTGACTAGCGTTTACGTGGCAACGGAGTCACCTAGTGCAG | 14100 fluorescence intensity (a.u.)
23 | ACTCGCCTGGAAACCGTGAGATGAATTTATTAAGCCTAATCGGAGTCACCTAGTGCAG | 3930 fluorescence intensity (a.u.)
24 | TCACATCCACGTATATTCCCTTCCCCTTCTCCAACCTTTCCGGAGTCACCTAGTGCAG | 9390 fluorescence intensity (a.u.)
25 | ATGTTTCTGCGGCCCGTCATCCGTGTTTGAGTCGGTTATACGGAGTCACCTAGTGCAG | 4220 fluorescence intensity (a.u.)
26 | CCGGCCCAACACCACTAACACGTTCAGCCCCAATCCCCAACGGAGTCACCTAGTGCAG | 42400 fluorescence intensity (a.u.)
27 | TATGAAATATCCCATCCTATCATAGATTATTATATTACGACGGAGTCACCTAGTGCAG | 26400 fluorescence intensity (a.u.)
28 | GGCAGCGACCACGACACGTCGTTGTTCCCTCTGCTCCCGCCGGAGTCACCTAGTGCAG | 6470 fluorescence intensity (a.u.)
29 | CGGACTGAGCTGCCTCGCCCGCCTCCGAGCAGTTGGGGAACGGAGTCACCTAGTGCAG | 40900 fluorescence intensity (a.u.)
30 | GAAGGAGAGGAGGAGAGGAGAGGAGAGAGGGAGGCAGCAGCGGAGTCACCTAGTGCAG | 3280 fluorescence intensity (a.u.)
31 | TTTCTTTGGTTCAGCTGAACCATTATTTGTTGTTTTACTTCGGAGTCACCTAGTGCAG | 40700 fluorescence intensity (a.u.)
32 | CCGTCTCCACGCACTCGAACGTCACCGACGACCCCGGCAGCGGAGTCACCTAGTGCAG | 5490 fluorescence intensity (a.u.)
33 | GCTTGCTTTGTCACATGCAGTTTTACACCTTTTATTTCTCCGGAGTCACCTAGTGCAG | 6070 fluorescence intensity (a.u.)
34 | TTAGTGAACGGTGCAACGCGTCAAGGACGAGTCAACGCGCCGGAGTCACCTAGTGCAG | 4850 fluorescence intensity (a.u.)
35 | AACAGCTCAATTAATTAATCGCCCACACCGAAGCGCGCACCGGAGTCACCTAGTGCAG | 39800 fluorescence intensity (a.u.)
36 | ATATACAGTACACGTTCTTGCCCTCATTGCCACATAGTACCGGAGTCACCTAGTGCAG | 4020 fluorescence intensity (a.u.)
37 | ATCAACGTATCTAAACCGGATGGAAACACGTATCTAAACACGGAGTCACCTAGTGCAG | 6180 fluorescence intensity (a.u.)
38 | GGGATAGCAGGACACGTGTGTATAGCTGCTGCGCCTGCCTCGGAGTCACCTAGTGCAG | 9260 fluorescence intensity (a.u.)
39 | TTCATAAAACTCCACCTGATCCGAATTACTCTACCAATAACGGAGTCACCTAGTGCAG | 4490 fluorescence intensity (a.u.)
40 | TTTTCGCTGAGGTGGCAGGTTAACTTGTCTGCTTTCGGCCCGGAGTCACCTAGTGCAG | 39300 fluorescence intensity (a.u.)
41 | CCGCGCTCACCTGCCGGGCGTGGCGCGCCGCGGTGGCCTCCGGAGTCACCTAGTGCAG | 3140 fluorescence intensity (a.u.)
42 | TTCATTGACCGAGAACGATAGCACGCATCACATCAGCATCCGGAGTCACCTAGTGCAG | 3250 fluorescence intensity (a.u.)
